Structures are written as SMILES. Records with an inconclusive call do not appear. The source made the active and inactive calls. Calls follow the shape of the dose curve; as a rule, active = well fitted inhibition curve with a large enough effect; inconclusive = small, poorly fitted or top-dose-only effect; inactive = flat fitted curve, though single readings scatter.

Assay in all cases: qHTS profiling for inhibitors of Plasmodium falciparum proliferation (AID 504749); also: nearly all actives have a fitted effect of over 60% in size;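 as to activity, negative = inhibition: 0% = DMSO vehicle and full inhibition = artemisinin control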
Common to all, as to conditions: P. falciparum in erythrocytes, SYBR Green DNA, 72 h; series mostly up to 28.7 µM
On the technique in general: In qHTS, concentration-response curves come from the screen itself.

One test has as its system CP238. The essentials:
(§1)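 Infected RBCs, 0.3% parasitemia/2.5% Hct final; cpd 72 h, 37 C, 5% CO2; lysis buffer with saponin/triton/SYBR Green I, o/n RT dark; FI 485/535; norm. to artemisinin (0.29 uM) and DMSO.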

The test system of another test is CP247. Put shortly:
as §1

Another test deals with CP250. Put shortly: as §1
The next test relates to CP252. Put shortly:
as §1

The subject of the next test is CP256. The essentials: as §1
In another test the test system is CP260. The essentials: as §1
Another test concerns CP262. The essentials:
as §1

In another test the test system is CP265. Put shortly: as §1
For the next test, the system named is CP266. The essentials:
as §1

A further test relates to CP268. Put shortly: as §1
The next test deals with CP269. Put shortly: as §1
Another test deals with CP286. Put shortly:
as §1

A further test has as its system CP291. Put shortly: as §1
For the next test, the system named is CP297. Put shortly: as §1
The test system of another test is CP305. The essentials:
as §1

The next test deals with CP315. The essentials: as §1
For a further test, the system named is CP325. Put shortly:
as §1

A further test relates to CP329. The essentials:
as §1

Another test relates to CP335. The essentials: as §1
The subject of a further test is DFO2036. The essentials: as §1
Potency is read from the fitted curve at half-maximal effect.

Regarding `O=C1CN=C(c2ccccc2)c2cc([N+](=O)[O-])ccc2N1`, the Potency entry in the test on CP238, in the test on CP247, with CP250, in the test on CP252, with CP256 and with CP260 was “inactive” in each case. Further, the Potency result in the test with CP262, in the test on CP265, with CP268, in the test with CP269, with CP286 and with CP291 was “inactive” each time. The Potency entry in the test on CP297, with CP305, with CP315, in the test with CP325, in the test on CP329 and in the test with CP335 was “inactive” each time. Moreover, in the test on DFO2036, the Potency entry is “inactive”. For the same molecule, the molecule was classed as inactive in the test on CP266.

In the case of `C[C@]12CC[C@@H]3c4ccc(OC(=O)N(CCCl)CCCl)cc4CC[C@H]3[C@@H]1CC[C@@H]2O`, the Potency entry in the test with CP238, in the test with CP247, with CP250, in the test with CP252, in the test with CP256 and in the test with CP260 was “inactive” in each case. For the same molecule, the Potency result in the test with CP262, in the test on CP265, with CP268, in the test with CP269, in the test with CP286 and in the test with CP291 was “inactive” throughout. Besides, the Potency entry in the test with CP297, in the test on CP305, with CP315, in the test on CP325, in the test with CP329 and in the test with CP335 was “inactive” throughout. Besides, the Potency result with DFO2036 is “inactive”. Further, the molecule was classed as inactive in the test on CP266.

For `CCC(C)(C)c1ccc(O)cc1`, the Potency entry in the test on CP238, with CP247, with CP250, in the test with CP252, with CP256 and in the test on CP260 was “inactive” throughout. For the same molecule, the Potency result in the test with CP262, with CP265, in the test on CP268, with CP269, in the test on CP286 and in the test with CP291 was “inactive” throughout. For the same molecule, the Potency result with CP297, with CP305, with CP315, in the test on CP325, with CP329 and in the test on CP335 was “inactive” throughout. For the same molecule, in the test on DFO2036, the Potency result is “inactive”. Moreover, the result in the test on CP266 was inactive.

Regarding `CC(C)(C)NCC(O)c1cc(Cl)c(N)c(C(F)(F)F)c1` (stereo not given), the Potency with CP238 is 8.91 µM (active); in the test on CP247, 10 µM (active); in the test on CP250, 10 µM (active); in the test with CP252 it was 8.91 µM (active); in the test with CP256 it was 11.2 µM (active); with CP260 it was 12.6 µM (active). Moreover, the Potency in the test with CP265 was 8.91 µM (active); in the test with CP297, 15.1 µM (active); in the test on DFO2036, 5.01 µM (active). Further, the result in the test with CP266 was inactive. Besides, the Potency result with CP315 and in the test on CP329 was “inactive” throughout.

For the molecule `CCOC(=O)CC(SP(=S)(OC)OC)C(=O)OCC` (stereo not given), the Potency result in the test with CP238, in the test on CP247, in the test on CP250, in the test with CP252, with CP256 and in the test with CP260 was “inactive” each time. Besides, the Potency entry with CP262, in the test with CP265, in the test with CP268, in the test with CP269, with CP286 and with CP291 was “inactive” throughout. In addition, the Potency entry in the test on CP297, with CP305, in the test with CP315, with CP325, in the test with CP329 and with CP335 was “inactive” each time. The Potency entry in the test with DFO2036 is “inactive”.

`O=C(O)CCCc1ccc(N(CCCl)CCCl)cc1`: the Potency result in the test with CP238, in the test on CP247, in the test on CP252, with CP256, in the test on CP260 and in the test with CP262 was “inactive” throughout. Also, the Potency entry in the test with CP265, with CP268, with CP269, in the test with CP286, with CP291 and in the test on CP297 was “inactive” throughout. The Potency entry in the test on CP305, in the test with CP315, with CP325, with CP329, with CP335 and in the test on DFO2036 was “inactive” each time. For the same molecule, the molecule was classed as inactive in the test on CP266.

As to `CCCCC/C=C\C/C=C\C/C=C\C/C=C\CCCC(=O)NCC(=O)O`, the activity, negative = inhibition in the test with CP238 was -1.95% [at 2.67 µM] (inactive); in the test on CP247, 9.07% [at 2.67 µM] (inactive); in the test with CP250, 11.6% [at 2.67 µM] (inactive); in the test with CP252 it was -0.781% [at 2.67 µM] (inactive); with CP256, 0.973% [at 2.67 µM] (inactive); in the test on CP260 it was 4.28% [at 2.67 µM] (inactive). Further, the activity, negative = inhibition in the test with CP262 was 2.09% [at 2.67 µM] (inactive); in the test with CP265 it was 2.88% [at 2.67 µM] (inactive); with CP268, -7.02% [at 2.67 µM] (inactive); in the test with CP269 it was 0.824% [at 2.67 µM] (inactive); with CP286, 0.0979% [at 2.67 µM] (inactive); in the test with CP291, -4.76% [at 2.67 µM] (inactive). Moreover, the activity, negative = inhibition with CP297 was -4.97% [at 2.67 µM] (inactive); in the test on CP305 it was 3.97% [at 2.67 µM] (inactive); in the test on CP315, -5.37% [at 2.67 µM] (inactive); in the test on CP325, 2.88% [at 2.67 µM] (inactive); in the test on CP329 it was 5.14% [at 2.67 µM] (inactive); in the test on CP335 it was 3% [at 2.67 µM] (inactive). Moreover, the activity, negative = inhibition with DFO2036 is 8.68% [at 2.67 µM] (inactive).

Regarding `O=C1c2ccccc2C(=O)C1C(=O)C(c1ccccc1)c1ccccc1`, the Potency entry in the test with CP238, in the test with CP247, with CP250, in the test with CP252, with CP256 and in the test with CP262 was “inactive” throughout. In addition, the Potency entry in the test on CP265, in the test on CP268, with CP269, in the test on CP286, with CP291 and in the test with CP297 was “inactive” throughout. In addition, the Potency result in the test on CP305, with CP315, in the test on CP325, in the test on CP329, in the test on CP335 and in the test on DFO2036 was “inactive” in each case. Also, the call in the test with CP266 was inactive.

Take `C=C(C)[C@H]1CN[C@H](C(=O)O)[C@H]1CC(=O)O`: the Potency entry in the test on CP238, in the test with CP247, in the test with CP250, in the test with CP252, with CP256 and in the test with CP260 was “inactive” throughout. Moreover, the Potency entry in the test on CP262, in the test on CP265, in the test on CP269, in the test with CP286, with CP291 and in the test on CP305 was “inactive” each time. In addition, the Potency entry in the test with CP315, in the test with CP325, with CP329 and with DFO2036 was “inactive” in each case.

Regarding `CCCC(C)(COC(N)=O)COC(N)=O`, the Potency entry in the test on CP238, in the test with CP247, with CP250, in the test on CP252, in the test with CP256 and in the test on CP260 was “inactive” in each case. In addition, the Potency result in the test on CP262, in the test on CP265, in the test with CP268, with CP269, in the test on CP286 and in the test with CP297 was “inactive” in each case. Also, the Potency result in the test with CP305, in the test on CP315, in the test on CP325, in the test on CP329, with CP335 and in the test with DFO2036 was “inactive” throughout. In addition, in the test on CP266, the call was inactive.

Regarding `CC(C)(C)NCC(O)c1ccccc1Cl` (stereo not given), the Potency entry in the test with CP250, with CP256, in the test on CP262, in the test on CP265, in the test on CP268 and in the test with CP269 was “inactive” throughout. The Potency entry with CP286, in the test with CP291, with CP305, with CP315, with CP325 and with CP329 was “inactive” each time. In addition, in the test with DFO2036, the Potency result is “inactive”. In the test on CP297, the Potency is 13.5 µM (active).

As for `COC1CC(=C(c2cccs2)c2cccs2)C[N+](C)(C)C1` (stereo not given), the Potency in the test with CP238 is 6.31 µM (active); in the test with CP247, 5.01 µM (active); in the test on CP250 it was 10 µM (active); with CP252, 4.47 µM (active); with CP256, 4.47 µM (active); with CP260 it was 5.62 µM (active). Also, the Potency is 4.47 µM (active) in the test on CP265; 10.7 µM (active) with CP269; 11.2 µM (active) in the test with CP286; 6.01 µM (active) in the test on CP335; 5.62 µM (active) in the test with DFO2036.

In the case of `O=C(N/N=C/c1ccc([N+](=O)[O-])o1)c1cc([N+](=O)[O-])cc([N+](=O)[O-])c1O`, the Potency is 0.0708 µM (active) in the test with CP238; 0.02 µM (active) in the test with CP247; 0.1 µM (active) in the test with CP250; 0.251 µM (active) in the test with CP256; 2.24 µM (active) with CP265; 3.98 µM (active) in the test with DFO2036.

Turning to `Cc1nnc2n1-c1ccc(Cl)cc1C(c1ccccc1)=NC2`, the Potency result in the test on CP238, with CP247, with CP250, in the test on CP252, with CP260 and in the test on CP262 was “inactive” throughout. Moreover, the Potency entry with CP265, in the test on CP268, in the test on CP269, in the test with CP286, in the test with CP291 and in the test on CP297 was “inactive” in each case. Moreover, the Potency result in the test with CP305, with CP315, in the test with CP325, in the test with CP329 and in the test with DFO2036 was “inactive” throughout. The result in the test on CP266 was inactive.

With `CCCCCCC(=O)CCCCCC/C=C/C[C@@H](O)[C@H](O)[C@@](N)(CO)C(=O)O`, the Potency result in the test with CP238, in the test on CP247, in the test on CP252, in the test with CP256, with CP260 and with CP262 was “inactive” each time. The Potency result in the test on CP265, with CP268, in the test with CP269, in the test with CP286, in the test with CP291 and with CP297 was “inactive” throughout. Also, the Potency result in the test on CP305, in the test with CP315, in the test on CP325, in the test on CP329, in the test with CP335 and with DFO2036 was “inactive” throughout. Further, the call in the test on CP266 was inactive.

Take `Nc1ccccc1C(=O)O`: the Potency result with CP238, with CP247, with CP250, in the test on CP252, in the test on CP256 and in the test on CP260 was “inactive” throughout. Further, the Potency result with CP262, in the test with CP265, in the test with CP268, with CP269, in the test on CP286 and in the test with CP291 was “inactive” each time. For the same molecule, the Potency entry in the test on CP297, with CP305, in the test on CP315, with CP325, in the test with CP329 and with CP335 was “inactive” each time. The Potency entry with DFO2036 was “inactive”.

The values are drawn from PubChem BioAssay (NCATS).
